Test results as given in the supplement of paper PMC9262897, “Low-cost anti-mycobacterial drug discovery using engineered E. coli” (Nature Communications, 2022).
Structures can show the parent of a compound that is named as a salt. ± gives the standard deviation of the averaged measurements.

Legend:
Assay in all cases: growth (OD600 after 10 h); higher = more growth (less inhibition)
[1] = tested on: E. coli TESEC Alr+ wild-type control; conditions: compound 0.1 mM; raw OD600 reference: median of DMSO wells 0.241, cell-free background 0.041
Experimental: (§1)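 TESEC Mtb Alr E. coli, or the Alr+ wild-type control, in 384-well plates with Prestwick library compounds at 0.1 mM and 1% DMSO, across arabinose induction levels of 1E3 to 1E7 nM. Growth is read as OD600 after 10 h at 37 °C in triplicate biological replicates.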

E. coli TESEC Mtb Alr [2] = conditions: compound 0.1 mM
Experimental: as §1

E. coli TESEC Mtb Asd = conditions: compound 0.1 mM
Experimental: (§2)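 TESEC E. coli strains in which the native enzyme is deleted and replaced by arabinose-inducible Mtb Asd, DapB, CysH or TrpD, each grown in its selective medium. Strains were screened against the Prestwick library at 0.1 mM and 1% DMSO in 384-well format at low and high arabinose induction. Growth is read as OD600 after 10 h in triplicate.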

E. coli TESEC Mtb Alr [3] = conditions: compound 0.1 mM; remark: listed apart in the source
Experimental: (§3)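 TESEC Mtb Alr E. coli (ΔaraC ΔtolC ΔentC Δalr ΔdadX, arabinose-inducible Mtb Alr) or the Alr+ wild-type control strain, grown in defined M9-fructose medium without D-alanine in 96-well plates with Prestwick library compounds at 0.1 mM and 1% DMSO. Low Alr induction is 0.1 µM arabinose and high induction is 10 mM arabinose.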

[4] = tested on: E. coli TESEC Alr+ wild-type control; conditions: compound 0.1 mM; raw OD600 reference: median of DMSO wells 0.49, cell-free background 0.052
Experimental: as §3

E. coli TESEC Mtb DapB = conditions: compound 0.1 mM
Experimental: as §2

[5] = arabinose 1000 nM, raw OD600 reference: median of DMSO wells 0.294, cell-free background 0.041
[6] = arabinose 10000 nM, raw OD600 reference: median of DMSO wells 0.264, cell-free background 0.041
[7] = arabinose 100000 nM, raw OD600 reference: median of DMSO wells 0.201, cell-free background 0.041
[8] = arabinose 1000000 nM, raw OD600 reference: median of DMSO wells 0.193, cell-free background 0.041
[9] = arabinose 10000000 nM, raw OD600 reference: median of DMSO wells 0.146, cell-free background 0.041
[10] = arabinose induction (level): High, raw OD600 reference: median of DMSO wells 0.331, cell-free background 0.041
[11] = arabinose induction (level): Low, raw OD600 reference: median of DMSO wells 0.417, cell-free background 0.041
[12] = arabinose 100 nM, raw OD600 reference: median of DMSO wells 0.413, cell-free background 0.052
[13] = arabinose 10000000 nM, raw OD600 reference: median of DMSO wells […], cell-free background 0.052
[14] = arabinose induction (level): High, raw OD600 reference: median of DMSO wells […], cell-free background 0.041
[15] = arabinose induction (level): Low, raw OD600 reference: median of DMSO wells 0.227, cell-free background 0.041

Row | SMILES | growth [1] | growth (E. coli TESEC Mtb Alr [2]; [5]) | growth (E. coli TESEC Mtb Alr [2]; [6]) | growth (E. coli TESEC Mtb Alr [2]; [7]) | growth (E. coli TESEC Mtb Alr [2]; [8]) | growth (E. coli TESEC Mtb Alr [2]; [9]) | growth (E. coli TESEC Mtb Asd; [10]) | growth (E. coli TESEC Mtb Asd; [11]) | growth (E. coli TESEC Mtb Alr [3]; [12]) | growth (E. coli TESEC Mtb Alr [3]; [13]) | growth [4] | growth (E. coli TESEC Mtb DapB; [14]) | growth (E. coli TESEC Mtb DapB; [15])
1 | O=c1n(CCCN2CCN(c3cccc(Cl)c3)CC2)nc2ccccn12 [Trazodone hydrochloride] | 0.203 ± 0.0052 | 0.24 ± 0.011 | 0.235 ± 0.0052 | 0.159 ± 0.0089 | 0.105 ± 0.0032 | 0.13 ± 0.0034 | 0.242 ± 0.051 | 0.404 ± 0.099 | 0.406 ± 0.0066 | 0.255 ± 0.028 | – | – | –
2 | CC1(C)S[C@@H]2[C@H](NC(=O)[C@H](N)c3ccc(O)cc3)C(=O)N2[C@H]1C(=O)O [Amoxicillin] | 0.242 ± 0.006 | 0.297 ± 0.0057 | 0.251 ± 0.0052 | 0.211 ± 0.033 | 0.186 ± 0.0034 | 0.14 ± 0.0024 | 0.358 ± 0.097 | 0.321 ± 0.037 | 0.422 ± 0.011 | 0.378 ± 0.0083 | 0.572 ± 0.07 | – | –
3 | Cc1ncc(CO)c(CO)c1O [Pyridoxine hydrochloride] | 0.258 ± 0.0075 | – | – | – | – | – | 0.344 ± 0.1 | 0.37 ± 0.022 | 0.428 ± 0.0097 | 0.32 ± 0.013 | 0.544 ± 0.025 | 0.215 ± 0.011 | 0.239 ± 0.04
4 | CCCCCN(CCCCC)C(=O)C(CCC(=O)O)NC(=O)c1ccc(Cl)c(Cl)c1 (stereo unspecified) [Lorglumide sodium salt] | 0.152 ± 0.0035 | – | – | – | – | – | 0.194 ± 0.019 | 0.162 ± 0.0069 | 0.302 ± 0.17 | 0.161 ± 0.025 | 0.104 ± 0.002 | 0.153 ± 0.015 | 0.243 ± 0.015
5 | OC(Cn1cncn1)(Cn1cncn1)c1ccc(F)cc1F [Fluconazole] | 0.2384 ± 0.0019 | – | – | – | – | – | 0.267 ± 0.015 | 0.283 ± 0.037 | 0.411 ± 0.012 | 0.357 ± 0.017 | 0.505 ± 0.049 | 0.195 ± 0.013 | 0.213 ± 0.032
6 | O=C(O)CCC(=O)c1ccc(-c2ccccc2)cc1 [Fenbufen] | 0.201 ± 0.0054 | – | – | – | – | – | 0.25 ± 0.049 | 0.286 ± 0.047 | 0.399 ± 0.013 | 0.235 ± 0.007 | 0.441 ± 0.051 | 0.165 ± 0.0041 | 0.203 ± 0.047
7 | CC(=O)OCC(=O)[C@@]1(O)CC[C@H]2[C@@H]3CCC4=CC(=O)CC[C@]4(C)[C@@]3(F)[C@@H](O)C[C@@]21C [Fludrocortisone acetate] | 0.188 ± 0.0026 | 0.235 ± 0.021 | 0.255 ± 0.012 | 0.141 ± 0.0083 | 0.1074 ± 0.0007 | 0.128 ± 0.0027 | 0.249 ± 0.066 | 0.37 ± 0.092 | 0.401 ± 0.0079 | 0.229 ± 0.02 | – | – | –
8 | OCc1cc(C(O)CNCCCCCCOCCCCc2ccccc2)ccc1O (stereo unspecified) [Salmeterol] | 0.166 ± 0.0032 | 0.181 ± 0.012 | 0.159 ± 0.0031 | 0.171 ± 0.0065 | 0.0641 ± 0.0012 | 0.151 ± 0.0035 | 0.176 ± 0.01 | 0.202 ± 0.049 | 0.349 ± 0.0092 | 0.201 ± 0.033 | – | – | –
9 | Cc1onc(-c2c(Cl)cccc2Cl)c1C(=O)N[C@@H]1C(=O)N2[C@@H]1SC(C)(C)[C@@H]2C(=O)O [Dicloxacillin sodium salt hydrate] | 0.222 ± 0.0048 | 0.226 ± 0.11 | 0.261 ± 0.0043 | 0.196 ± 0.02 | 0.185 ± 0.007 | 0.149 ± 0.0044 | 0.251 ± 0.056 | 0.311 ± 0.09 | 0.403 ± 0.0099 | 0.351 ± 0.017 | – | – | –
10 | CO/N=C(\C(=O)N[C@@H]1C(=O)N2C(C(=O)O)=C(C[N+]3(C)CCCC3)CS[C@H]12)c1csc(N)n1 [Cefepime hydrochloride] | 0.0426 ± 0.00078 | 0.0381 ± 0.00085 | 0.0472 ± 0.0016 | 0.03857 ± 0.00031 | 0.0612 ± 0.0025 | 0.048 ± 0.00053 | 0.197 ± 0.017 | 0.188 ± 0.012 | 0.0455 ± 0.00017 | 0.0731 ± 0.0077 | – | – | –
11 | C#C[C@]1(O)CC[C@H]2[C@@H]3CCC4=Cc5oncc5C[C@]4(C)[C@H]3CC[C@@]21C [Danazol] | 0.154 ± 0.027 | 0.168 ± 0.026 | 0.174 ± 0.022 | 0.152 ± 0.012 | 0.125 ± 0.0017 | 0.152 ± 0.0057 | 0.295 ± 0.075 | 0.277 ± 0.022 | 0.4015 ± 0.0024 | 0.309 ± 0.026 | – | – | –
12 | COc1cc2c(cc1OC)C(=O)C(CC1CCN(Cc3ccccc3)CC1)C2 (stereo unspecified) [Donepezil hydrochloride] | 0.168 ± 0.0034 | 0.251 ± 0.0063 | 0.259 ± 0.0054 | 0.158 ± 0.0035 | 0.174 ± 0.013 | 0.142 ± 0.0099 | 0.234 ± 0.039 | 0.4033 ± 0.0016 | 0.404 ± 0.011 | 0.325 ± 0.0069 | – | – | –
13 | CCN[C@H]1C[C@H](C)S(=O)(=O)c2sc(S(N)(=O)=O)cc21 [Dorzolamide hydrochloride] | 0.24 ± 0.0034 | 0.296 ± 0.003 | 0.293 ± 0.013 | 0.211 ± 0.038 | 0.187 ± 0.0042 | 0.15 ± 0.0023 | 0.216 ± 0.014 | 0.355 ± 0.06 | 0.4329 ± 0.0026 | 0.337 ± 0.019 | – | – | –
14 | CC(C)(C)C(=O)OCOC(=O)[C@@H]1N2C(=O)[C@@H](/N=C/N3CCCCCC3)[C@H]2SC1(C)C [Pivmecillinam hydrochloride] | 0.184 ± 0.0062 | – | – | – | – | – | 0.323 ± 0.028 | 0.363 ± 0.022 | 0.4196 ± 0.0028 | 0.344 ± 0.012 | 0.509 ± 0.096 | 0.218 ± 0.022 | 0.222 ± 0.024
15 | COc1ccc(OC)c(C(O)CNC(=O)CN)c1 (stereo unspecified) [Midodrine hydrochloride] | 0.243 ± 0.0087 | 0.291 ± 0.0075 | 0.281 ± 0.0091 | 0.204 ± 0.02 | 0.186 ± 0.0048 | 0.141 ± 0.0067 | 0.4 ± 0.017 | 0.505 ± 0.02 | 0.424 ± 0.0079 | 0.341 ± 0.008 | – | – | –
